Assay results: publication PMC7819943, “Rice protein-binding microarrays: a tool to detect cis-acting elements near promoter regions in rice”
Whole data set: some 39,000 sequences, median “fluorescence intensity (a.u.)” near 4,300, cut for the highest 2% near 39,000. Many of the other results were omitted from the sample, so the highest values are more common in it than they were.

These sequences were tested against T1, OsSMF1 (Oryza sativa, UniProt Q6ZLB0 1-436) (assay: protein-binding microarray (RPBM); PBS, 2% BSA, 51.3 ng/ul salmon testes DNA, 50 uM zinc acetate, 200 nM TF, 25 C, 1 h; high values mean tight binding). Conditions: protein: recombinant; tags: N-terminal polyhistidine and DsRed monomer fusion (pET32a); chain copies: 2; label: CyDye5-dUTP incorporated in the synthesized complementary strand; 3' TTTTT single-stranded linker to array surface; dsDNA, one strand shown.
T1 sequence: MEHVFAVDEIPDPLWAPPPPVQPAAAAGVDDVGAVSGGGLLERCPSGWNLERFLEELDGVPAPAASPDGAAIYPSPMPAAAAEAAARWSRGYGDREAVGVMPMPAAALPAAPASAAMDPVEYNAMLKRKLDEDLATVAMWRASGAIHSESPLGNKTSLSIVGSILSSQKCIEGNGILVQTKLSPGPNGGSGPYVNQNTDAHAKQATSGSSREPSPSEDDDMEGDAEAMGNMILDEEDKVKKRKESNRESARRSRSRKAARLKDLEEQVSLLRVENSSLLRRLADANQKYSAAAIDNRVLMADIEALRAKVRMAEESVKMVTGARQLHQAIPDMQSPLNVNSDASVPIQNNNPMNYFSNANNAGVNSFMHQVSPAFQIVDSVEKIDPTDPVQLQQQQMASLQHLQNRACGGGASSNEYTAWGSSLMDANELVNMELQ
Procedure, shortened: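 A custom Agilent array was converted to double-stranded form by primer extension with Cy5-dUTP and blocked with 2% BSA. Protein at 200 nM in PBS with 2% BSA, salmon testes DNA and 50 µM zinc acetate was applied for 1 h at 25 °C, followed by washing. The proteins were polyhistidine–DsRed N-terminal fusions of transcription factors, expressed in E. coli BL21-CodonPlus and Ni–NTA-purified. The binding signal is per-feature fluorescence intensity (arbitrary units) from an Axon 4000B scanner.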

Question: How did the binding signal turn out when “CTCCAAATTAGTATCCAAACATCCGATGTGACATGGACTTCGGAGTCACCTAGTGCAG” was run?
Answer: 4370 fluorescence intensity (a.u.)

Question: For “TGACCAAAATTTGAAACTTTCAATACAATTATGAAACTTTCGGAGTCACCTAGTGCAG”, which binding signal is on record?
Answer: 6370 fluorescence intensity (a.u.)

Question: “GCCGAGAAGGCATCAACGGCACTGGCGAGGCCCTCTCAGCCGGAGTCACCTAGTGCAG” was tested. Which binding signal did it give?
Answer: 39600 fluorescence intensity (a.u.)

Question: For “TCGCAACAACAAGAATGATGATGGCATGACGAAAATGCTACGGAGTCACCTAGTGCAG”, which binding signal is on record?
Answer: 3570 fluorescence intensity (a.u.)

Question: For “TTTCAAAATATTCAGTTTGAGAATATGTAAATCTTATGGGCGGAGTCACCTAGTGCAG”, which binding signal is on record?
Answer: 20100 fluorescence intensity (a.u.)

Question: Which binding signal does the source give for “TTTAGTGGCAGTCTTATAATAACGATTCAAAATAGTGGCACGGAGTCACCTAGTGCAG” here?
Answer: 3190 fluorescence intensity (a.u.)

Question: With “AATAATTTTCTCATTTTCTTTAACAGAAGATGACAATGCACGGAGTCACCTAGTGCAG” as the sequence, how does the binding signal read?
Answer: 34800 fluorescence intensity (a.u.)

Question: Which binding signal does the source give for “ACCGCATCACATCAAGCATCCACCAACCAACCCAACAACACGGAGTCACCTAGTGCAG” here?
Answer: 3910 fluorescence intensity (a.u.)

Question: Which binding signal does the source give for “GCATGGTGGCGGCGGGAAGGAGGAGTGGGGCGGCGGGTGCCGGAGTCACCTAGTGCAG” here?
Answer: 3770 fluorescence intensity (a.u.)

Question: For “AAATCTCTCTCCACCCTTTCAGCGCGCCACGTGTCCCACACGGAGTCACCTAGTGCAG”, which binding signal is on record?
Answer: 18900 fluorescence intensity (a.u.)

Question: Which binding signal does the source give for “GTTATAAGACGTTTTGATTTTAGTCAAAGTCAAACTATTCCGGAGTCACCTAGTGCAG” here?
Answer: 32600 fluorescence intensity (a.u.)

Question: Which binding signal does the source give for “GGAGTGGCGGGGTTGCGGCATTGGGAGCTGACGTGGCCGCCGGAGTCACCTAGTGCAG” here?
Answer: 25400 fluorescence intensity (a.u.)

Question: For “CTTGAAGGAAAACAAGTATAAGGTTCATCCTCATCATCACCGGAGTCACCTAGTGCAG”, which binding signal is on record?
Answer: 3270 fluorescence intensity (a.u.)

Question: For “TTCTTTGGTGGGTGCCACGTAGGAGAAACCCAGCAGGAGTCGGAGTCACCTAGTGCAG”, which binding signal is on record?
Answer: 12000 fluorescence intensity (a.u.)

Question: “ATAATGAACAATTTCTTTCCAAGCTACATGTAGACCAGAGCGGAGTCACCTAGTGCAG” was tested. Which binding signal did it give?
Answer: 40100 fluorescence intensity (a.u.)

Question: For “TGGGAGTGCGTGGTGTGCGTGGCGTCGGTTCTTGCGGAGGCGGAGTCACCTAGTGCAG”, which binding signal is on record?
Answer: 5410 fluorescence intensity (a.u.)

Question: With “GTTGTTGATGTGATTGTGTGTATTCAAGTAGAGATTGGGTCGGAGTCACCTAGTGCAG” as the sequence, how does the binding signal read?
Answer: 3240 fluorescence intensity (a.u.)

Question: For “TCAAATCAAATTGCCACGTAAGCGCCACGTCACTGCCACACGGAGTCACCTAGTGCAG”, which binding signal is on record?
Answer: 35200 fluorescence intensity (a.u.)

Question: Which binding signal does the source give for “TCCTCCCACGCTTCTTCTTCTTCTTCTTCTTCCCTTTCCCCGGAGTCACCTAGTGCAG” here?
Answer: 9800 fluorescence intensity (a.u.)

Question: For “CGCCATGGGAGCACTCCCCATCTTGTCCTCTACCGCCGCGCGGAGTCACCTAGTGCAG”, which binding signal is on record?
Answer: 3250 fluorescence intensity (a.u.)

Question: For “TTGGAAGTTTATGTGTGTAGAAAAGTTTTGATGTAATGAACGGAGTCACCTAGTGCAG”, which binding signal is on record?
Answer: 44400 fluorescence intensity (a.u.)

Question: “GGCGGAGAGGGTATGGACAACAGCGCCGAGGTGGCGTGGCCGGAGTCACCTAGTGCAG” was tested. Which binding signal did it give?
Answer: 5480 fluorescence intensity (a.u.)

Question: Which binding signal does the source give for “GGTAGTCTGAAGCCTGTTGGTTATCCTCCTGGGAGTGTTGCGGAGTCACCTAGTGCAG” here?
Answer: 3220 fluorescence intensity (a.u.)

Question: With “ACAAGTTGGAGCTACTTTCTTTTGAAATGACAGATCAACTCGGAGTCACCTAGTGCAG” as the sequence, how does the binding signal read?
Answer: 3250 fluorescence intensity (a.u.)

Question: “TCTAGACAATCAAGCCGCTAGAAGTTTCATAGAGTGGTAGCGGAGTCACCTAGTGCAG” was tested. Which binding signal did it give?
Answer: 7160 fluorescence intensity (a.u.)

Question: How did the binding signal turn out when “TCCACCGTCTGCTACTGCTAGCGTGCTACTGTCTCGCTGACGGAGTCACCTAGTGCAG” was run?
Answer: 3350 fluorescence intensity (a.u.)

Question: How did the binding signal turn out when “ACACGGCCTATAAATATCTAACCATCCTTTGCCTGTCGAGCGGAGTCACCTAGTGCAG” was run?
Answer: 4970 fluorescence intensity (a.u.)

Question: Which binding signal does the source give for “GGGCTTCGTCCCCATCATCTCCTGCCACCTCAAACACCTGCGGAGTCACCTAGTGCAG” here?
Answer: 3520 fluorescence intensity (a.u.)

Question: With “TGGTGCTGGTCCTCAACATGCATGTGCTATGGCAAGATCCCGGAGTCACCTAGTGCAG” as the sequence, how does the binding signal read?
Answer: 42800 fluorescence intensity (a.u.)

Question: With “CAACCTCCGATTTCCAAATCCAGTTGTCTTCTTCTTCCCCCGGAGTCACCTAGTGCAG” as the sequence, how does the binding signal read?
Answer: 7150 fluorescence intensity (a.u.)

Question: “TGTGACCCATTCTAATACAATAAATCTGGACATGTGTACTCGGAGTCACCTAGTGCAG” was tested. Which binding signal did it give?
Answer: 3630 fluorescence intensity (a.u.)

Question: With “CATGTTTGTGAAGTGACGTATTACATATTGATCTATTTGACGGAGTCACCTAGTGCAG” as the sequence, how does the binding signal read?
Answer: 8700 fluorescence intensity (a.u.)

Question: Which binding signal does the source give for “GAGAGGGGTGCGCAGTGTGTTGTGGTGGTGCACATGACGGCGGAGTCACCTAGTGCAG” here?
Answer: 3510 fluorescence intensity (a.u.)

Question: For “CTCTGCACAATTGCACCAACCCCAAAGCTTGGCTAAGCTCCGGAGTCACCTAGTGCAG”, which binding signal is on record?
Answer: 51000 fluorescence intensity (a.u.)

Question: “TAGCAGCCAATTAGTCCACTTAATCACCCATGGATCGCGACGGAGTCACCTAGTGCAG” was tested. Which binding signal did it give?
Answer: 3490 fluorescence intensity (a.u.)

Question: How did the binding signal turn out when “CCACTGGCGACCGCCACGTCGACCTGGCGTGGGACCTCATCGGAGTCACCTAGTGCAG” was run?
Answer: 8920 fluorescence intensity (a.u.)

Question: How did the binding signal turn out when “GTTCAATTCCTGCTGGATGCACGTGAACCGGAACGTTCCACGGAGTCACCTAGTGCAG” was run?
Answer: 52000 fluorescence intensity (a.u.)

Question: “GGAGGCGGCGGCGACGAGGAGGGGCGTGGGCGGCGGCGGCCGGAGTCACCTAGTGCAG” was tested. Which binding signal did it give?
Answer: 3660 fluorescence intensity (a.u.)

Question: With “GATGCAAAGAGAGCTACTAGCTGAGTTGGATGGAATTAACCGGAGTCACCTAGTGCAG” as the sequence, how does the binding signal read?
Answer: 5550 fluorescence intensity (a.u.)

Question: For “TGGGTCCCACGCAATAGTGGACCTGATGAATTGCAGGATTCGGAGTCACCTAGTGCAG”, which binding signal is on record?
Answer: 41100 fluorescence intensity (a.u.)

Question: For “GGCTGCTCATTGTCGTCTCATCTGGGCTTTTCAATGGGCTCGGAGTCACCTAGTGCAG”, which binding signal is on record?
Answer: 53700 fluorescence intensity (a.u.)

Question: With “CTCATGATGGCTTTATCAATATCAAGATTTGATGACTCAGCGGAGTCACCTAGTGCAG” as the sequence, how does the binding signal read?
Answer: 15400 fluorescence intensity (a.u.)
